Columns and labels:
Settings in all cases: mESC; 2uM; 72 h treatment, harvest day 5
[1] = compound: O=C1Cc2c([nH]c3ccc(Br)cc23)-c2ccccc2N1 [Kenpaullone]; assay: fraction of microhomology deletions among edited reads; higher = more MH deletions
[2] = compound: O=c1c(-c2ccc(O)cc2)coc2cc(O)cc(O)c12 [Genistein]; assay: as above
[3] = compound: O=c1cc(N2CCOCC2)oc2c(-c3ccc4c(c3)OCCO4)csc12; assay: as above
[4] = compound: S=c1[nH]cnc2nc[nH]c12 [Mercaptopurine (6-MP)]; assay: as above
[5] = compound: S=c1nc[nH]c2nc[nH]c12 [6-Mercaptopurine (6-MP) Monohydrate]; assay: as above
[6] = compound: CC(=O)O/N=C1\C(=O)N(Cc2cc(Cl)ccc2Cl)c2ccc(Cl)cc21; assay: fraction of 1-bp insertions among edited reads; higher = more 1-bp insertion outcomes
[7] = compound: CC(C)(C#N)c1ccc(N2C(=O)OCc3cnc4ccc(-c5cnc6ccccc6c5)cc4c32)cc1; assay: as above
[8] = compound: CCCCOc1c(C(=O)c2c(F)cc(C)cc2F)c[nH]c2nncc1-2; assay: as above
[9] = compound: CCN1CCN(CC(=O)Nc2ccc(-c3cccc4c(=O)cc(N5CCOCC5)oc34)c3sc4ccccc4c23)CC1; assay: as above
[10] = compound: CCc1c2c(nc3ccc(OC(=O)N4CCC(N5CCCCC5)CC4)cc13)-c1cc3c(c(=O)n1C2)COC(=O)[C@]3(O)CC [Irinotecan HCl Trihydrate]; assay: as above

Row | Target | fraction of microhomology deletions among edited reads [1] | fraction of microhomology deletions among edited reads [2] | fraction of microhomology deletions among edited reads [3] | fraction of microhomology deletions among edited reads [4] | fraction of microhomology deletions among edited reads [5] | fraction of 1-bp insertions among edited reads [6] | fraction of 1-bp insertions among edited reads [7] | fraction of 1-bp insertions among edited reads [8] | fraction of 1-bp insertions among edited reads [9] | fraction of 1-bp insertions among edited reads [10]
1 | 39.0 (DMSO control at this site: 1-bp insertion 0.328, MH deletion 0.371, edited 0.204) CTGCACAGTCACTTAGGATAGGAGAAGATGATGTATAGGGTTTAGTGGGAGATGTTGCAAG | 0.264 | 0.404 | 0.406 | 0.356 | 0.371 | 0.334 | 0.385 | 0.418 | 0.163 | 0.423
2 | 41.0 (DMSO control at this site: 1-bp insertion 0.022, MH deletion 0.754, edited 0.115) AAAGAGACAGCAGGTATGAATCCATCTTCCTGACCCTTGGGACCAGCCGGGGCAGTGAAGC | 0.672 | 0.753 | 0.762 | 0.701 | 0.674 | 0.0367 | 0.0302 | 0.0252 | 0.0166 | 0.0367
3 | 8.0 GCATGCGTGTTTTGGGACAATGTAGTATACATTTGGGAGGCTCTCAGCTTTTCCCAATAAA | 0.0098 |  |  |  | 0.00885 | 0.443 | 0.455 | 0.303 |  | 
4 | 46.0 TTAAGAGCAATGTTCACGCAACTTGAAATTATATCTGTGGTCTTCAAATTGTCTTTTGTCA |  | 0.375 |  |  | 0.33 |  | 0.09 | 0.208 |  | 
5 | 35.0 (DMSO control at this site: 1-bp insertion 0.01, MH deletion 0.72, edited 0.098) CCACTTTTAGAGAGGGTGAAAATCATCAGTTATCATCAGGGCAACAAATTGCTTTCTCCTA | 0.683 | 0.77 | 0.809 | 0.684 | 0.657 | 0.0261 | 0.0309 | 0.00887 | 0.0214 | 0.0184
6 | 3.0 (DMSO control at this site: 1-bp insertion 0.109, MH deletion 0.149, edited 0.09) TGCTAGCGCCCCCACAAAGCGGACCAGCCAGCACTATAGGGAATAAGGCCAACTTGCACCC | 0.194 | 0.196 | 0.162 | 0.168 | 0.254 | 0.126 | 0.122 | 0.16 | 0.0557 | 0.111
7 | 31.0 (DMSO control at this site: 1-bp insertion 0.315, MH deletion 0.329, edited 0.026) ACCTCCACAGGCTGGGTGGCCCGGAGGCTGGGCGGCCCGGAGGCTGGGCTGGGCGAGTATC | 0.518 | 0.477 | 0.404 | 0.459 | 0.408 | 0.215 | 0.14 | 0.2 | 0.106 | 0.105
8 | 26.0 (DMSO control at this site: 1-bp insertion 0.518, MH deletion 0.262, edited 0.026) AGGGCGCGCCCCACGCACTCTGCGGCAAGTCCCTCTGCGGCAAGTCCTCGGCCCGGAAGAC | 0.244 | 0.296 | 0.338 | 0.311 | 0.297 | 0.507 | 0.45 | 0.513 | 0.131 | 0.466
9 | 32.0 (DMSO control at this site: 1-bp insertion 0.03, MH deletion 0.85, edited 0.898) AGAAGTCCAGGATCAGGGGGACTGGGGTCGGGAGGGTGGGGCAGGAAGGAAGCCAGAATCA | 0.904 | 0.88 | 0.92 | 0.903 | 0.897 | 0.00904 | 0.0156 | 0.0115 | 0.00897 | 0.00964
10 | 33.0 (DMSO control at this site: 1-bp insertion 0.008, MH deletion 0.771, edited 0.112) CATTAAGAGCAGCTGCCGGCCCCCAAGTGGACAGAGCTGGCCCTGCTGATTCAACAGTGCA | 0.726 | 0.732 | 0.737 | 0.699 | 0.692 | 0.0218 | 0.021 | 0.0356 | 0.018 | 0.0322
11 | 21.0 CGATTGAGAGTCAAACGGGCCAGAAAACTCCGGGAACGGGCCAGAAAACTCCGGGGCATGG | 0.17 | 0.202 | 0.158 | 0.16 | 0.165 | 0.0304 | 0.021 | 0.0327 | 0.0195 | 0.0253
12 | 28.0 (DMSO control at this site: 1-bp insertion 0.035, MH deletion 0.77, edited 0.142) TGGTTCTTCCTTTGTAGAGAGTGTTCATCTGGGAATCTGGGACTTGGATGAGACAATCATT | 0.736 | 0.784 | 0.818 | 0.718 | 0.693 | 0.0335 | 0.0355 | 0.0391 | 0.0168 | 0.0322
13 | 40.0 (DMSO control at this site: 1-bp insertion 0.072, MH deletion 0.192, edited 0.189) GCGAATCAACTGTTCAACAACAGCAGCAGCCACCTGGAGGACTACAGTGGCCTGTCCGTGT | 0.124 | 0.192 | 0.211 | 0.145 | 0.137 | 0.0727 | 0.0752 | 0.072 | 0.0486 | 0.0746
14 | 47.0 (DMSO control at this site: 1-bp insertion 0.095, MH deletion 0.585, edited 0.118) GAGTGGTCCCGAGCCAGGAACTGTGTGTGTTGCAGGGGGGCAGTAACTCCCCAACTCCCTC | 0.486 | 0.508 | 0.554 | 0.46 | 0.401 | 0.0999 | 0.09 | 0.121 | 0.0733 | 0.118
15 | 19.0 (DMSO control at this site: 1-bp insertion 0.121, MH deletion 0.101, edited 0.057) TCTGCAGGGGTCGGAACCCGGGGGCTAGGGCTATCCCGGGGGCTAGGGCTATTAGCGAACC | 0.221 | 0.186 | 0.125 | 0.238 | 0.163 | 0.111 | 0.0907 | 0.0994 | 0.0438 | 0.0969
16 | 0.0 (DMSO control at this site: 1-bp insertion 0.463, MH deletion 0.339, edited 0.14) AGGATTACCGAGACCTACGCGAACCGAAATCGCTGTCCGGTGCGCAAGCAGGGCTGGCGTC | 0.22 | 0.34 | 0.384 | 0.288 | 0.282 | 0.437 | 0.497 | 0.504 | 0.175 | 0.456
17 | 1.0 (DMSO control at this site: 1-bp insertion 0.521, MH deletion 0.323, edited 0.141) GTGTCACAGTGCACGAGTGACGGGATAATGTGCTGACAGGTAATTGATAGGCTTCCAACTT | 0.197 | 0.286 | 0.276 | 0.227 | 0.218 | 0.514 | 0.557 | 0.595 | 0.243 | 0.586
18 | 34.0 (DMSO control at this site: 1-bp insertion 0.184, MH deletion 0.385, edited 0.103) ATTATAGGACCCTGAGGGAGCAGAGATGTGGGAATGGGGGCCGAGCCAATTGTGATGTAAG | 0.473 | 0.534 | 0.476 | 0.424 |  | 0.157 | 0.154 | 0.172 | 0.0647 | 0.184
19 | 2.0 (DMSO control at this site: 1-bp insertion 0.364, MH deletion 0.356, edited 0.125) GGTGCCCCCGAGACCTACGCGAACCGAAATCGATGTCCGGTGCGCAAGCAGGGCTGGCGTC | 0.29 | 0.4 | 0.419 | 0.33 | 0.321 | 0.325 | 0.381 | 0.379 | 0.106 | 0.355
